The text below walks through data of PubChem BioAssay.

Active and inactive are the calls of the source.

The nature of assay [1]: binders of probe aFSTL3 on microarray, primary screen, stem cell growth factor project, biochemical, small-molecule microarray, fluorescence 635/667 (AID 1064).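 Further: measures binding of the biotinylated anti-FSTL3 antibody to printed compounds.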 The conditions noted are these: higher = more signal.
Assay [2] can be described thus: binders from COS7 lysate, DM2A8 probe, primary screen, torsin A project, cell lysate, small-molecule microarray, fluorescence 635/667 (AID 1065). The conditions noted are these: higher = more signal, COS7 lysate expressing mutant human TOR1A.
A short description of assay [3]: binders of probe aFGF2 on microarray, primary screen, stem cell growth factor project, biochemical, small-molecule microarray, fluorescence 635/667 (AID 1067).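 Further: measures binding of biotinylated aFGF2 protein to printed compounds on slides; z-score merges feature fluorescence and signal-to-noise across triplicate slides.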 The conditions noted are these: higher = more signal.
A short description of assay [4]: binders of probe aFGF10 on microarray, primary screen, stem cell growth factor project, biochemical, small-molecule microarray, fluorescence 635/667 (AID 1071).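 Further: score merges 667 nm spot intensity and signal to noise from triplicate slides.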 Conditions: higher = more signal.
For assay [5], the target named is Neurogenic locus notch homolog protein 2 (Homo sapiens) (UniProt Q04721). Kind of assay: Notch2 binders on small-molecule microarrays, primary screen, biochemical, small-molecule microarray, 635 nm fluorescence, stem cell growth factors (AID 1073). Conditions: Notch2 binding, higher = more signal.
In assay [6] the target is Pro-neuregulin-1, membrane-bound isoform (Homo sapiens) (UniProt Q02297). Kind of assay: NRG1 binders on small-molecule microarrays, primary screen, psychiatric disease protein project, biochemical, small-molecule microarray, fluorescence 635/667 (AID 1075).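 Further: score combines 667 nm spot fluorescence with signal to noise.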 The conditions noted are these: NRG1 binding, 635 nm fluorescence, higher = more signal.
Assay [7] deals with Neuregulin-1 EGF-like domain. In words: binders of neuregulin-1 EGF-like domain, primary screen, biochemical, small-molecule microarray, 635 nm fluorescence (AID 1081).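 Further: binding of the protein to compounds printed on small-molecule microarray slides.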 The conditions noted are these: small-molecule microarray binding, higher = more signal.
Assay [8] can be described thus: FRG1 promoter luciferase signal modulators, primary screen, FRG1 inhibition for FSHD, cell-based, C2C12 myotubes, firefly/Renilla luciferase, luminescence (AID 1084). The conditions noted are these: higher = more signal, called active from +8 up or from −8 down.
Assay [9] can be described thus: binders of probe aFST on microarray, primary screen, stem cell growth factor project, biochemical, small-molecule microarray, fluorescence 635/667 (AID 1086).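 Further: score merges 667 nm fluorescence with signal-to-noise of each printed compound spot.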 The conditions noted are these: higher = more signal.
Assay [10] in a line: binders of probe aHhip on microarray, primary screen, stem cell growth factor project, biochemical, small-molecule microarray, fluorescence 635/667 (AID 1087).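 Further: score merges spot fluorescence at 667nm with spot signal to noise ratio.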 Conditions: higher = more signal.
The test system of assay [11] is PRMT1 (protein arginine N-methyltransferase 1). In words: PRMT1 binders on small-molecule microarrays, primary screen, biochemical, small-molecule microarray, 635 nm fluorescence (AID 1088).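 Further: binding of Prmt1 protein to compounds spotted on small-molecule microarray slides.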 The conditions noted are these: small-molecule microarray binding, higher = more signal.
The nature of assay [12]: yeast growth modulation, basal conditions, primary screen, YJM789 clinical isolate, OD600, 24 h (AID 1089).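 Further: growth of clinical yeast isolate S. cerevisiae YJM 789 seeded 1000 cells per well; test concentration not given here.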 The conditions noted are these: S. cerevisiae YJM789 growth, higher = more signal, called active from +8 up or from −8 down.
Assay [13] in a line: fission yeast growth modulation, primary screen, strain 972, OD600, 24 h, no modulator (AID 1090).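 Further: basal condition with compound alone and no growth modifier present; test concentration not given here.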 The conditions noted are these: S. pombe 972 growth, higher = more signal, called active from +8 up or from −8 down.
A short description of assay [14]: S. cerevisiae growth modulation with rapamycin, primary screen, strain BY4716, OD600, 96 h (AID 1091). Further: test concentration not given here. The conditions noted are these: higher = more signal, called active from +8 up or from −8 down.
In assay [15] the target is Torsin-1A-interacting protein 2 (Homo sapiens) (UniProt Q8NFQ8). In words: LULL1 binders on small-molecule microarray, primary screen, cell lysate, human LULL1 lysate, 635/667 nm fluorescence (AID 1092).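 Further: probe is lysate of COS7 cells overexpressing human LULL1; score merges per-feature 667 nm fluorescence with signal-to-noise.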 Conditions: hLULL1 lysate binding, 635 nm fluorescence, higher = more signal.
A short description of assay [16]: E. coli growth modulation, two-sided OD650, primary screen, E. coli filamentation project, strain DRC41, 24 h (AID 1093).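 Further: MC1000 strain lacking acrAB efflux and sulA so SOS filamentation is blocked; test concentration not given here.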 The conditions noted are these: OD650, 24 h, higher = more signal, called active from +8 up or from −8 down.
A short description of assay [17]: small-molecule microarray binders of probe aLefty2, primary screen, biochemical, biotinylated probe, 635/667 nm fluorescence (AID 1094).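 Further: score merges spot fluorescence near 667 nm with spot signal-to-noise ratio.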 Conditions: higher = more signal.
In assay [18] the test system is Noggin (protein binding on small-molecule microarray). In words: Noggin binders on small-molecule microarray, primary screen, biochemical, 635/667 nm fluorescence (AID 1095).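 Further: score merges 667 nm feature fluorescence with signal to noise over triplicate slides.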 Conditions: 635 nm fluorescence, higher = more signal.
Assay [19] addresses Neurogenic locus notch homolog protein 3 (Homo sapiens) (UniProt Q9UM47). In words: NOTCH3 binders on small-molecule microarray, primary screen, biochemical, 635/667 nm fluorescence (AID 1096). The conditions noted are these: NOTCH3 binding, 635 nm fluorescence, higher = more signal.
Assay [20] can be described thus: small-molecule microarray binders of probe aEGFR, primary screen, biochemical, biotinylated probe, 635/667 nm fluorescence (AID 1097).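 Further: probe is a biotinylated anti-EGFR antibody binding compounds printed on slides; score combines fluorescence near 667 nm and signal to noise of each spot.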 The conditions noted are these: higher = more signal.

Chain of Torsin-1A-interacting protein 2 (Homo sapiens) (Q8NFQ8 whole entry, looked up): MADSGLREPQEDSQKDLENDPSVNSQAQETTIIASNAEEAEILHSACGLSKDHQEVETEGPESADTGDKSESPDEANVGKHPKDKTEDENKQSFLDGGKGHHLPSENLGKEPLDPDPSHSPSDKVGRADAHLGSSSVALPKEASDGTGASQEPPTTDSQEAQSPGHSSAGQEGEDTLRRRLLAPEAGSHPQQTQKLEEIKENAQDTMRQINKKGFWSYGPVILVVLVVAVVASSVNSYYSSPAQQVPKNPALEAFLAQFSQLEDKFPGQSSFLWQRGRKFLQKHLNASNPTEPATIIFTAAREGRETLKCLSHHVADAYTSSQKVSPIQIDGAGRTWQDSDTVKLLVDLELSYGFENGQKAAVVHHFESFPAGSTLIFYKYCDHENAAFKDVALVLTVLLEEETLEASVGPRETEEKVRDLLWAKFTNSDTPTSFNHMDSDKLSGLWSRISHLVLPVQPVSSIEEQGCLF
Chain of Pro-neuregulin-1, membrane-bound isoform (Homo sapiens) (Q02297 whole entry, looked up, the tested form may be a part, canonical isoform): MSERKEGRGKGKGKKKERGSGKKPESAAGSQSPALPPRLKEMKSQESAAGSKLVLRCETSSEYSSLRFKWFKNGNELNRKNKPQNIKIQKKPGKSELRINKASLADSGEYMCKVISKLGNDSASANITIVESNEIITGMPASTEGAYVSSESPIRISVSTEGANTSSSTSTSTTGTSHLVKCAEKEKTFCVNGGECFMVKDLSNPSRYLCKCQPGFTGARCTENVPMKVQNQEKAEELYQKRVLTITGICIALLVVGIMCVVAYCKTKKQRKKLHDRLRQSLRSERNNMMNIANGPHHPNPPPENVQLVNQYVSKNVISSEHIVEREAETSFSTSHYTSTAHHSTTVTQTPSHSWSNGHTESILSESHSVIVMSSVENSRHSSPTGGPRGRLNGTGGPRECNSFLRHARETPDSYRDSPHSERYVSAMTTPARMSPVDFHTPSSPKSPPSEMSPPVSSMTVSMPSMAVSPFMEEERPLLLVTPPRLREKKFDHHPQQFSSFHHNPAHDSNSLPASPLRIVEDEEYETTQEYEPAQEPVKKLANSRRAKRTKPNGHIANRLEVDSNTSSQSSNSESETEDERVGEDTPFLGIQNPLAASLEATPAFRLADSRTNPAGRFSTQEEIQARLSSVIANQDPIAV
Chain of Neurogenic locus notch homolog protein 2 (Homo sapiens) (Q04721 whole entry, looked up, canonical isoform): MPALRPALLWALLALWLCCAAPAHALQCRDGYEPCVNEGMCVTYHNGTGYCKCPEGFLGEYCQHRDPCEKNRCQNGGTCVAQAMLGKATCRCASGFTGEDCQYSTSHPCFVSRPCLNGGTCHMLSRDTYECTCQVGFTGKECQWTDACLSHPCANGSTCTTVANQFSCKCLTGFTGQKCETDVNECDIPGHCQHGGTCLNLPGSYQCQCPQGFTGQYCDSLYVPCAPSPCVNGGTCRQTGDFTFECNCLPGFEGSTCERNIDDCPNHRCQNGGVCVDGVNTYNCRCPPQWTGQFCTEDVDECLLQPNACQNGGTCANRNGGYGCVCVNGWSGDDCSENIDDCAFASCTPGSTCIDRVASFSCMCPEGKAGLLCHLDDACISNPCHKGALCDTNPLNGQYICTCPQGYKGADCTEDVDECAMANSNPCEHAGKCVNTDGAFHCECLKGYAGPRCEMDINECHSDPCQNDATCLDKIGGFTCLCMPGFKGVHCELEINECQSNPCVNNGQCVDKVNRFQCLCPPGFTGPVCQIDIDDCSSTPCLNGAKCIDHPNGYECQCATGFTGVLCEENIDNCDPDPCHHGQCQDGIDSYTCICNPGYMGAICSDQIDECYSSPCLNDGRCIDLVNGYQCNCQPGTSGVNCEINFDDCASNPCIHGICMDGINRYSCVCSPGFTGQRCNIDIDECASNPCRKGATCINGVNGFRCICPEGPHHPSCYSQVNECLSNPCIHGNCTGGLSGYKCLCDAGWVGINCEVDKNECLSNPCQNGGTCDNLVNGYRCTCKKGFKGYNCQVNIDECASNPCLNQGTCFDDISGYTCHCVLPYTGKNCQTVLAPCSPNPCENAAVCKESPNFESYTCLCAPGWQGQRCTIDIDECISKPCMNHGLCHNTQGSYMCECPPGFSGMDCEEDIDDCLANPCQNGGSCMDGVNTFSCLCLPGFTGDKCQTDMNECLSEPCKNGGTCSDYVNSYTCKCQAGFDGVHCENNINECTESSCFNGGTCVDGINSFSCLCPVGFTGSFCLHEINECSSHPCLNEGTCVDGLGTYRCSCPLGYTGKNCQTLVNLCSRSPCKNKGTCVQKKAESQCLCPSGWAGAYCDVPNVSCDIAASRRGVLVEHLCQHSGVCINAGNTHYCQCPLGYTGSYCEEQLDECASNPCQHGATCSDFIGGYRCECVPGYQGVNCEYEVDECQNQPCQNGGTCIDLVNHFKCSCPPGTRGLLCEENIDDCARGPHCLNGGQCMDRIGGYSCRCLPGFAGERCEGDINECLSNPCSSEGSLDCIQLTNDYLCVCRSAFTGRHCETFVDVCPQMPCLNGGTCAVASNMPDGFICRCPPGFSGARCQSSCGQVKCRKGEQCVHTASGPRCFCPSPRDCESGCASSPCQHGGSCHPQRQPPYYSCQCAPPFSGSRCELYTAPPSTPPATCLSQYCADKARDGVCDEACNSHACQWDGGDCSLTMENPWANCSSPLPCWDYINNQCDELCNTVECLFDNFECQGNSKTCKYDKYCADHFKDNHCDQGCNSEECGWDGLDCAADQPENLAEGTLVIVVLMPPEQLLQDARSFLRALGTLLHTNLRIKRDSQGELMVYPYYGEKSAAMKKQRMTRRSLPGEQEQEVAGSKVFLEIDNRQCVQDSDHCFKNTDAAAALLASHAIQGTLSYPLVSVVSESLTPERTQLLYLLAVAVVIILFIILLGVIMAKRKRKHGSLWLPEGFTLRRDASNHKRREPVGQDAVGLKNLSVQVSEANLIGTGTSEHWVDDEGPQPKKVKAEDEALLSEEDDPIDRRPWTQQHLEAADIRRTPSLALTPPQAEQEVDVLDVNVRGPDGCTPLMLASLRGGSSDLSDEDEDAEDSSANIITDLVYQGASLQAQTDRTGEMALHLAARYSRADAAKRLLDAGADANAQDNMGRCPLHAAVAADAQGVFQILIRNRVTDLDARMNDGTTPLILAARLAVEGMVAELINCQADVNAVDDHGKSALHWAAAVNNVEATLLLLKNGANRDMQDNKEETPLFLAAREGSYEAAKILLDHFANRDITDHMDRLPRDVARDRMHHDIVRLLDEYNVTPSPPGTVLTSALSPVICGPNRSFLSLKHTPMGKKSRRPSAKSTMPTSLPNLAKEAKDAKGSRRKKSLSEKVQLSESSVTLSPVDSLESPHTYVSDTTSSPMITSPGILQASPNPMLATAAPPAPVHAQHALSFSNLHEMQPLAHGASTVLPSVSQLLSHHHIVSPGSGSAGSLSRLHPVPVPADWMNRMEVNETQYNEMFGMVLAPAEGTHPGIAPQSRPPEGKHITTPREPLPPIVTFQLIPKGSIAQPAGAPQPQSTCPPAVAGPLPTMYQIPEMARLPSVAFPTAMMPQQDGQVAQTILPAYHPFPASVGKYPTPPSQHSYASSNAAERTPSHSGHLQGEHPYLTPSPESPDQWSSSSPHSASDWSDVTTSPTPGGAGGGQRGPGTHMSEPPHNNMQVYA

With `CC(C)CON=C1[C@H]2CCn3c(=O)n(C)c(=O)n3[C@H]2[C@H](O)[C@@H]2O[C@H]12`, the composite z-score was -0.553 in assay [1]; -0.0908 in [2]; -0.136 in [3]; 0.469 in assay [4]; 0.493 in assay [5]; 0.288 in assay [6]. Besides, the composite z-score was 0.157 in assay [7]; -0.0694 in assay [9]; 0.0505 in [10]; -0.117 in assay [11]; -0.0761 in assay [15]; -0.112 in assay [17]. In addition, the composite z-score in assay [18] came to 0.757; in assay [19], 0.861; in [20], 0.006. In addition, the z-score in assay [8] was -0.0014 (inactive); in assay [12], 0.0116 (inactive); in [13] it was -0.08 (inactive); in assay [14], -0.6 (inactive); in [16], 0.253 (inactive).

For `COc1ccc(COC(=O)NN=C2C[C@@H](O)[C@@H](O)[C@@H]3[C@@H]4C(=O)N(C5CCCCC5)C(=O)[C@@H]4CC[C@@H]23)cc1`, the composite z-score in [1] was 0.848; in assay [2], -0.132; in assay [3], -0.0883; in assay [4], -0.176; in assay [5], -0.515; in [6], -0.112. Besides, the composite z-score was -0.313 in [7]; 1.34 in assay [9]; -0.48 in assay [10]; 0.35 in [11]; 0.611 in assay [15]; 0.687 in [17]. Further, the composite z-score in assay [18] is 0.159; in assay [19] it was -0.218; in assay [20], -0.127. The z-score in assay [8] was 0.468 (inactive); in assay [12] it was -0.703 (inactive); in assay [13], -1.86 (inactive); in [14], -0.617 (inactive); in [16] it was -1.03 (inactive).

Regarding `O=C1C[C@@H](O)[C@@H](O)[C@@H]2[C@@H]3C(=O)N(c4ccc(F)cc4F)C(=O)[C@@H]3CC[C@H]12`, the composite z-score is -0.517 in assay [1]; 0.248 in assay [2]; -0.1 in assay [3]; 0.648 in [4]; 0.601 in assay [5]; 0.0794 in assay [6]. In addition, the composite z-score was 0.354 in [7]; 0.201 in assay [9]; 0.0373 in assay [10]; 0.599 in assay [11]; 0.734 in assay [15]; -0.0782 in assay [17]. Besides, the composite z-score in assay [18] is 0.43; in [19], 0.6; in [20], -0.0695. In addition, the z-score was -0.536 (inactive) in assay [8]; -0.175 (inactive) in [12]; -0.177 (inactive) in assay [13]; -0.147 (inactive) in assay [14]; 0.124 (inactive) in assay [16].

As for `COC(=O)C(C(=O)OC)C1CCCC(=O)C1` (stereo not given), the composite z-score in assay [1] was -0.414; in [2], 1.45; in [3], -0.0611; in assay [4], 0.353; in assay [5], 0.329; in [6], -0.146. The composite z-score in assay [7] was -0.127; in [9] it was 0.406; in assay [10] it was -0.264; in assay [11], -0.734; in assay [15] it was 0.291; in assay [17] it was -0.0362. Also, the figures for the composite z-score in [18], in [19] and in assay [20] were 0.365, 0.655 and -0.0952, respectively. The z-score in assay [8] was 0.335 (inactive); in [12], 0.069 (inactive); in assay [13], 0.389 (inactive); in [14] it was 0.751 (inactive); in assay [16] it was -0.195 (inactive).

As for `C[C@@H]1CC[C@H]2C(=O)N3[C@@H](CC[C@@H](C)[C@@H]3c3ccc(Br)cc3)C(=O)N2[C@H]1c1ccc(Br)cc1`, the composite z-score in assay [1] is -0.241; in [2], 0.318; in assay [3], -0.131; in [4], 0.3; in assay [5], 0.599; in [6] it was -0.0193. The composite z-score is 0.354 in [7]; 0.343 in assay [9]; -0.173 in assay [10]; -0.455 in assay [11]; 0.241 in assay [15]; -0.0865 in assay [17]. Also, the composite z-score in assay [18] was 0.259; in [19] it was 0.305; in [20], -0.0987. Also, the z-score is -0.469 (inactive) in assay [8]; -0.275 (inactive) in [12]; -4.1 (inactive) in assay [13]; 0.805 (inactive) in assay [14]; -0.19 (inactive) in assay [16].
